Laboratory results as given in PubChem BioAssay (NCI).
This is part of a sample that, as a whole, favours compounds with a hit. Of some 79,000 tested, about 15% had one in any assay. The source made the active and inactive calls. Rule as the data show it: active = growth inhibition above about 70%; inactive = the rest.

Assays:
[1] = NCI Yeast Anticancer Drug Screen. Data for the rad52 strain (AID 147);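 also: 0% = growth of vehicle-treated control cultures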; details: S. cerevisiae rad52 mutant growth inhibition, stronger effect = higher value
In short: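 Yeast strain carrying a DNA damage repair alteration was exposed to test compounds. Growth inhibition was measured relative to vehicle-treated controls.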

[2] = NCI Yeast Anticancer Drug Screen. Data for the wt1 strain (AID 149);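 also: 0% = growth of vehicle-treated wt1 cultures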; details: S. cerevisiae wt1 strain (SPY 50644) growth inhibition, stronger effect = higher value
In short: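 Measured: growth of wt1 yeast under compound versus vehicle treatment, reported as inhibition.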

[3] = NCI Yeast Anticancer Drug Screen. Data for the rad50EPP+ strain (AID 151);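 also: 0% = growth of vehicle-treated control cultures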; details: S. cerevisiae rad50 mutant strain, stronger effect = higher value
In short: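 Yeast strain carrying rad50 alteration (rad50EPP+) exposed to compounds; growth inhibition measured relative to vehicle-treated controls.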

[4] = NCI Yeast Anticancer Drug Screen. Data for the mgt1 strain (AID 153); details: S. cerevisiae mgt1 mutant growth inhibition, stronger effect = higher value
In short: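 Yeast mgt1 strain (DNA repair/cell-cycle alteration panel) exposed to compounds; growth inhibition measured relative to vehicle-treated controls.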

[5] = NCI Yeast Anticancer Drug Screen. Data for the rad50 strain (AID 155);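 also: 0% = growth of vehicle-only cultures of the same strain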; details: S. cerevisiae rad50 strain growth inhibition, stronger effect = higher value
In short: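 Growth of the mutant yeast was measured after compound exposure and referenced to vehicle-treated cultures.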

[6] = NCI Yeast Anticancer Drug Screen. Data for the mec2-1 strain (AID 157); details: S. cerevisiae mec2-1 strain, stronger effect = higher value
In short: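 mec2-1 yeast strain, carrying an alteration in DNA damage repair or cell cycle control, was exposed to compounds; growth inhibition was measured relative to vehicle-treated controls.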

[7] = NCI Yeast Anticancer Drug Screen. Data for the rad14 strain (AID 159);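 also: 0% = growth of vehicle-treated control cultures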; details: S. cerevisiae rad14 strain growth inhibition, stronger effect = higher value
In short: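 Here, inhibition of yeast growth was measured after compound exposure, using a strain with a genetic defect in DNA damage repair and vehicle-treated cultures as the reference.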

[8] = NCI Yeast Anticancer Drug Screen. Data for the sgs1 mgt1 strain (AID 161);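 also: 0% = growth of cultures given vehicle only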; details: S. cerevisiae sgs1 mgt1 strain, stronger effect = higher value
In short: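 This yeast growth screen uses a strain with defined DNA-repair lesions; compound-treated growth is compared with vehicle-treated growth.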

[9] = NCI Yeast Anticancer Drug Screen. Data for the CLN2oe strain (AID 163);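 also: 0% = growth of vehicle-only control cultures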; details: S. cerevisiae CLN2oe strain, stronger effect = higher value
In short: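 Yeast cells carrying a defined cell-cycle control alteration were exposed to test compounds. Growth inhibition was scored against vehicle-treated control cultures.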

[10] = NCI Yeast Anticancer Drug Screen. Data for the cln2 rad14 strain (AID 165);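 also: 0% = growth equal to vehicle treated cultures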; details: S. cerevisiae cln2 rad14 strain, stronger effect = higher value
In short: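 Yeast carrying cln2 and rad14 alterations (cell cycle control and DNA damage repair) were exposed to compounds. Growth inhibition was measured against vehicle-treated controls.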

[11] = NCI Yeast Anticancer Drug Screen. Data for the bub3 strain (AID 167); details: S. cerevisiae bub3 mutant strain, stronger effect = higher value
In short: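 Whole-cell yeast assay. The mutant strain was incubated with compounds, and growth inhibition was determined by comparison with vehicle-treated cells.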

[12] = NCI Yeast Anticancer Drug Screen. Data for the wt2 strain (AID 169);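 also: 0% = growth of vehicle-treated yeast cultures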; details: S. cerevisiae wt2 strain growth inhibition, stronger effect = higher value
In short: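 Yeast cells were exposed to test compounds, and growth inhibition was measured relative to vehicle-treated controls.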

[13] = NCI Yeast Anticancer Drug Screen. Data for the mlh1 strain (AID 171);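 also: 0% = growth of vehicle-treated control cultures of the same strain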; details: S. cerevisiae mlh1 strain growth inhibition, stronger effect = higher value
In short: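 Yeast carrying a defined genetic alteration in DNA damage repair or cell cycle control were exposed to test compounds. Growth inhibition was measured relative to vehicle-treated controls.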

[14] = NCI Yeast Anticancer Drug Screen. Data for the sgs1 strain (AID 173);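 also: 0% = growth of vehicle-only control cultures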; details: S. cerevisiae sgs1 mutant, stronger effect = higher value
In short: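 Yeast mutant strains carrying defined defects in DNA damage repair or cell cycle control were exposed to test compounds. Growth inhibition was scored against vehicle-treated controls.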

[15] = NCI Yeast Anticancer Drug Screen. Data for the mlh1 rad18 strain (AID 175); details: S. cerevisiae mlh1 rad18 strain growth inhibition, stronger effect = higher value
In short: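 Growth inhibition of the yeast strain was measured after compound exposure and expressed relative to vehicle-treated controls. The strain carries defined defects in DNA damage repair.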

[16] = NCI Yeast Anticancer Drug Screen. Data for the rad18 strain (AID 177); details: S. cerevisiae rad18 mutant growth inhibition, stronger effect = higher value
In short: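 Yeast carrying a defined DNA damage repair alteration were exposed to compounds. Growth inhibition was expressed relative to vehicle-treated controls.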

[17] = at 5.0 µM (retest, dose inferred, filed as 0.5)
[18] = at 50.0 µM (retest, dose inferred, filed as 5.0)

Measured: growth inhibition

COc1cc2ccc(/C=C\[N+](=O)[O-])cc2cc1OC
inactive: [1]; at 1.2 µM 1% | [1]; at 3.7 µM 13% | [2]; at 1.2 µM -24% | [2]; at 3.7 µM -25% | [2]; at 11.0 µM -37% | [3]; at 1.2 µM 18% | [3]; at 3.7 µM 39% | [4]; at 1.2 µM -18% | [4]; at 3.7 µM -23% | [4]; at 11.0 µM 24% | [5]; at 1.2 µM -5% | [5]; at 3.7 µM 26% | [5]; [17] 44% | [5]; at 11.0 µM 51% | [6]; at 1.2 µM 10% | [6]; at 3.7 µM -34% | [6]; [17] 29% | [6]; at 11.0 µM 38% | [7]; at 1.2 µM -26% | [7]; at 3.7 µM -39% | [7]; at 11.0 µM -18% | [8]; [17] 11% | [9]; at 1.2 µM 12% | [9]; at 3.7 µM 0% | [9]; at 11.0 µM -4% | [10]; [17] -14% | [10]; [18] -25% | [11]; at 1.2 µM -30% | [11]; at 3.7 µM -21% | [11]; [17] 17% | [11]; at 11.0 µM -22% | [11]; [18] 53% | [12]; at 1.2 µM -14% | [12]; at 3.7 µM 4% | [12]; at 11.0 µM 22% | [13]; at 1.2 µM -36% | [13]; at 3.7 µM -36% | [13]; at 11.0 µM 19% | [14]; at 1.2 µM -4% | [14]; at 3.7 µM 16% | [14]; at 11.0 µM 47% | [15]; [17] 45% | [16]; at 1.2 µM -17% | [16]; at 3.7 µM -33% | [16]; at 11.0 µM 18%
active: [1]; at 11.0 µM 70% | [1]; at 33.0 µM 97% | [1]; at 100.0 µM 94% | [2]; at 33.0 µM 98% | [2]; at 100.0 µM 96% | [3]; at 11.0 µM 83% | [3]; at 33.0 µM 98% | [3]; at 100.0 µM 96% | [4]; at 33.0 µM 97% | [4]; at 100.0 µM 95% | [5]; at 33.0 µM 96% | [5]; [18] 99% | [5]; at 50.0 µM 91% | [5]; at 100.0 µM 94% | [6]; at 33.0 µM 97% | [6]; [18] 99% | [6]; at 50.0 µM 90.5% | [6]; at 100.0 µM 95% | [7]; at 33.0 µM 97% | [7]; at 100.0 µM 95% | [8]; [18] 85% | [8]; at 50.0 µM 90.7% | [9]; at 33.0 µM 91% | [9]; at 100.0 µM 95% | [10]; at 50.0 µM 86.1% | [11]; at 33.0 µM 85% | [11]; at 50.0 µM 91.9% | [11]; at 100.0 µM 95% | [12]; at 33.0 µM 98% | [12]; at 100.0 µM 97% | [13]; at 33.0 µM 98% | [13]; at 100.0 µM 97% | [14]; at 33.0 µM 98% | [14]; at 100.0 µM 97% | [15]; [18] 98% | [15]; at 50.0 µM 92.3% | [16]; at 33.0 µM 97% | [16]; at 100.0 µM 93%
